Drawing on ChEMBL document CHEMBL1961873, “Compounds: GSK PKIS; Assays: Nanosyn kinase panel” (2012), this text covers inhibition for 4 molecules.

Test [1] deals with 5'-AMP-activated protein kinase catalytic subunit alpha-2 (Homo sapiens) (UniProt P54646). The note with it: at 1 µM.
Test [2] deals with T1, NUAK family SNF1-like kinase 1 (Homo sapiens) (UniProt O60285).
T1 sequence (whole entry): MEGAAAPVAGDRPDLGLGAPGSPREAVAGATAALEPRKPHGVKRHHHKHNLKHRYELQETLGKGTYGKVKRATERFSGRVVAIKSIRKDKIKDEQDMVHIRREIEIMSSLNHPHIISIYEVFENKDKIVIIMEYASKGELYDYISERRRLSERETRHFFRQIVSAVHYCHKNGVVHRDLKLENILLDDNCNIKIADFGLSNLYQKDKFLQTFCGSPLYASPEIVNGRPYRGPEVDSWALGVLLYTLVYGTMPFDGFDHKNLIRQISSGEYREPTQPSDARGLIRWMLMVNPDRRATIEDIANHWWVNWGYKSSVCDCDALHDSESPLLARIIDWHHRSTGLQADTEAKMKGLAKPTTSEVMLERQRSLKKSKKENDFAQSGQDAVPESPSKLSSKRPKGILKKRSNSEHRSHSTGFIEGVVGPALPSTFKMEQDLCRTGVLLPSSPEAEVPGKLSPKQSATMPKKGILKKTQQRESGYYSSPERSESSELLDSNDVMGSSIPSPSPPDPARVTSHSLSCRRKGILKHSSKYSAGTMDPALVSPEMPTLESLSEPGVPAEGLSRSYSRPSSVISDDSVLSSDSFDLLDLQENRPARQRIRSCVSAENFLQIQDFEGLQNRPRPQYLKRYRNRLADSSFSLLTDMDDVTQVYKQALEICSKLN
The note with it: at 0.1 µM.

Test [3] addresses T1, NUAK family SNF1-like kinase 1 (Homo sapiens). The note with it: at 1 µM.
Test [4] addresses T2, Serine/threonine-protein kinase BRSK1 (Homo sapiens) (UniProt Q8TDC3).
T2 sequence (whole entry): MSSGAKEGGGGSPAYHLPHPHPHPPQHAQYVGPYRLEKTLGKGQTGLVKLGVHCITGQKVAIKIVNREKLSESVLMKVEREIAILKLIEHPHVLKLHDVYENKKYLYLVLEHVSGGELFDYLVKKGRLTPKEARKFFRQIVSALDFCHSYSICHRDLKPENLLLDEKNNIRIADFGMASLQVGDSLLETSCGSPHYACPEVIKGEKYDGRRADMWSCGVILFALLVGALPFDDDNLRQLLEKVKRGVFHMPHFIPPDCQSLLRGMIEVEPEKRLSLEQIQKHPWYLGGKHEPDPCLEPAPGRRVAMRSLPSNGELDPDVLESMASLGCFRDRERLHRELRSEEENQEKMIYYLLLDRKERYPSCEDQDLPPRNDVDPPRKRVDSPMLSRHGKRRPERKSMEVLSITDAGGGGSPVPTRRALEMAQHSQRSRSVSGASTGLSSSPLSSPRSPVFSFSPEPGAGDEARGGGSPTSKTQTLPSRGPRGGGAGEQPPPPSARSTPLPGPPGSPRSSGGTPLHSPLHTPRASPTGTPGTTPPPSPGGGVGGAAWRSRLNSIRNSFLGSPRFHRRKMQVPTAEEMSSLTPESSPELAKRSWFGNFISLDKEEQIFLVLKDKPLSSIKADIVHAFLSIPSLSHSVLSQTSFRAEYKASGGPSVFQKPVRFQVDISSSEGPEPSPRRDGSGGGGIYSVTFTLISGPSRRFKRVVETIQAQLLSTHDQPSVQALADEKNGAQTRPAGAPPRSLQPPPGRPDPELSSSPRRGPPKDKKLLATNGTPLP
The settings on record: at 0.1 µM.

For test [5], the target named is T2, Serine/threonine-protein kinase BRSK1 (Homo sapiens). The note with it: at 1 µM.
Test [6] concerns the target T3, Serine/threonine-protein kinase BRSK2 (Homo sapiens) (UniProt Q8IWQ3).
T3 sequence (whole entry): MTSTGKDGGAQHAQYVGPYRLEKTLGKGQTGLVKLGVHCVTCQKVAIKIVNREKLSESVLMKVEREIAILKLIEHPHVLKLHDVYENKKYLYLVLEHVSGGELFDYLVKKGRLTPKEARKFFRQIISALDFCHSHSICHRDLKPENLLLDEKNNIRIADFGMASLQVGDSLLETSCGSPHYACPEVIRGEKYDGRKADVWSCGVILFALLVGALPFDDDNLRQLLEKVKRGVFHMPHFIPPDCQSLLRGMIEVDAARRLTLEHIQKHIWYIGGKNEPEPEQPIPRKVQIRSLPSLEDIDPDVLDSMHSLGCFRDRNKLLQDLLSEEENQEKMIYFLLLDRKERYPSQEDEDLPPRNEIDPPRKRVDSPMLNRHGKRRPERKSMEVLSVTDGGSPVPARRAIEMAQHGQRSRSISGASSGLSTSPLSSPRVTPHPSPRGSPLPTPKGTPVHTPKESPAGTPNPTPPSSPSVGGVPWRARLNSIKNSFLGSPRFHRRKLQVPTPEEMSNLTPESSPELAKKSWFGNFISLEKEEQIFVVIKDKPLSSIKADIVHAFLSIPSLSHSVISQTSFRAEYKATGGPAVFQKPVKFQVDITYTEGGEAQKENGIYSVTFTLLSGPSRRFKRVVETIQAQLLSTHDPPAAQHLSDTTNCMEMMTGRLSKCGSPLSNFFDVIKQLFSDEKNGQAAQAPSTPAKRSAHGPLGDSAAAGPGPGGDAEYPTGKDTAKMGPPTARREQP
The settings on record: at 0.1 µM.

The target in test [7] is T3, Serine/threonine-protein kinase BRSK2 (Homo sapiens). The note with it: at 1 µM.
Test [8] addresses Calcium/calmodulin-dependent protein kinase type 1D (Homo sapiens) (UniProt Q8IU85). The note with it: at 0.1 µM.
Test [9] shares this target. The settings on record: at 1 µM.
The target of test [10] is Calcium/calmodulin-dependent protein kinase type II subunit alpha (Homo sapiens) (UniProt Q9UQM7). The settings on record: at 0.1 µM.
For test [11] the target is unchanged. The settings on record: at 1 µM.
Test [12] addresses Calcium/calmodulin-dependent protein kinase type II subunit delta (Homo sapiens) (UniProt Q13557). The note with it: at 0.1 µM.
Test [13] has the same target. The settings on record: at 1 µM.
In test [14] the target is T4, Calcium/calmodulin-dependent protein kinase type IV (Homo sapiens) (UniProt Q16566).
T4 sequence (whole entry): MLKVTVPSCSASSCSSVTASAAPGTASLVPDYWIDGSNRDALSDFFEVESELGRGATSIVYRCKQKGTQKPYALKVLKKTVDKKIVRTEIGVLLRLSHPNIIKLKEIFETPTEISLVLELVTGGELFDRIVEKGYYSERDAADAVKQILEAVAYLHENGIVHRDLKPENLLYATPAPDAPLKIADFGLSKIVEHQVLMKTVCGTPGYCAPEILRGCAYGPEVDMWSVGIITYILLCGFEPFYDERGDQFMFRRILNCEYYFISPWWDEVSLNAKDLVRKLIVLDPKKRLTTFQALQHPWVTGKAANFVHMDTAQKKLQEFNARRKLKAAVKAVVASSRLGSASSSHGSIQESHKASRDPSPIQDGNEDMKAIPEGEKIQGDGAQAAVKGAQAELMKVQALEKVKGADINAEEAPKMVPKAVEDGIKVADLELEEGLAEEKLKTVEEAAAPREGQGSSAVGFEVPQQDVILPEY
The settings on record: at 0.1 µM.

Test [15] has as its target T4, Calcium/calmodulin-dependent protein kinase type IV (Homo sapiens). The note with it: at 1 µM.
Test [16] has as its target T5, Serine/threonine-protein kinase Chk1 (Homo sapiens) (UniProt O14757).
T5 sequence (whole entry): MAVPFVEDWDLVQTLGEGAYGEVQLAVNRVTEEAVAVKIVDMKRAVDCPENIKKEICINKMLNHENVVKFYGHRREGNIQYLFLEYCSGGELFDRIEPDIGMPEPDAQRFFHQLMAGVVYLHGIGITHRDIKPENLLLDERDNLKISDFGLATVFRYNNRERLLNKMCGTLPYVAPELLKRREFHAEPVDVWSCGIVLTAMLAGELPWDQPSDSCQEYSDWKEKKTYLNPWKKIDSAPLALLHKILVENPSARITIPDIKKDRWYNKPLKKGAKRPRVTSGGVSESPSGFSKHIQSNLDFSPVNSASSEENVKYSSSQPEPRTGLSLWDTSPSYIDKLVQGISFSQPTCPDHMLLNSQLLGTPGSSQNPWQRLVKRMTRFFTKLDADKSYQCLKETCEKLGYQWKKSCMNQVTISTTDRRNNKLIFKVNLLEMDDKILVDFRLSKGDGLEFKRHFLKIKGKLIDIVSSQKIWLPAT
The note with it: at 0.1 µM.

For test [17], the target named is T5, Serine/threonine-protein kinase Chk1 (Homo sapiens). The settings on record: at 1 µM.
For test [18], the target named is Serine/threonine-protein kinase Chk2 (Homo sapiens) (UniProt O96017). The note with it: at 0.1 µM.
For test [19] the target is unchanged. The settings on record: at 1 µM.
Test [20] concerns the target Death-associated protein kinase 1 (Homo sapiens) (UniProt P53355). The note with it: at 0.1 µM.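 Further: reported figure is the mean inhibition of DAPK1.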

Calcium/calmodulin-dependent protein kinase type II subunit alpha (Homo sapiens), sequence (Q9UQM7 whole entry): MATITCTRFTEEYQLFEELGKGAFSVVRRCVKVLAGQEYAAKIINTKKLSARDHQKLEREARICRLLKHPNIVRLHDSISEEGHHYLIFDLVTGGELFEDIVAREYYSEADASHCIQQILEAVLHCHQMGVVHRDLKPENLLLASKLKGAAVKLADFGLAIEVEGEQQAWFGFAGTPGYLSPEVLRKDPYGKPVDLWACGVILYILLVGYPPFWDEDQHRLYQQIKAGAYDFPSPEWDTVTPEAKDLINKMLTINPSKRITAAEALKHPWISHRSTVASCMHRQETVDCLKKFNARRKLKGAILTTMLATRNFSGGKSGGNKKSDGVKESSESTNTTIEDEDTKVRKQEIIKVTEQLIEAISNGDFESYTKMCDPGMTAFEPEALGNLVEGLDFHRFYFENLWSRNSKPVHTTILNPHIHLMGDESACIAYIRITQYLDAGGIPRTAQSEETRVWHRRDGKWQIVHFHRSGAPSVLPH
Death-associated protein kinase 1 (Homo sapiens), sequence (P53355 whole entry, looked up): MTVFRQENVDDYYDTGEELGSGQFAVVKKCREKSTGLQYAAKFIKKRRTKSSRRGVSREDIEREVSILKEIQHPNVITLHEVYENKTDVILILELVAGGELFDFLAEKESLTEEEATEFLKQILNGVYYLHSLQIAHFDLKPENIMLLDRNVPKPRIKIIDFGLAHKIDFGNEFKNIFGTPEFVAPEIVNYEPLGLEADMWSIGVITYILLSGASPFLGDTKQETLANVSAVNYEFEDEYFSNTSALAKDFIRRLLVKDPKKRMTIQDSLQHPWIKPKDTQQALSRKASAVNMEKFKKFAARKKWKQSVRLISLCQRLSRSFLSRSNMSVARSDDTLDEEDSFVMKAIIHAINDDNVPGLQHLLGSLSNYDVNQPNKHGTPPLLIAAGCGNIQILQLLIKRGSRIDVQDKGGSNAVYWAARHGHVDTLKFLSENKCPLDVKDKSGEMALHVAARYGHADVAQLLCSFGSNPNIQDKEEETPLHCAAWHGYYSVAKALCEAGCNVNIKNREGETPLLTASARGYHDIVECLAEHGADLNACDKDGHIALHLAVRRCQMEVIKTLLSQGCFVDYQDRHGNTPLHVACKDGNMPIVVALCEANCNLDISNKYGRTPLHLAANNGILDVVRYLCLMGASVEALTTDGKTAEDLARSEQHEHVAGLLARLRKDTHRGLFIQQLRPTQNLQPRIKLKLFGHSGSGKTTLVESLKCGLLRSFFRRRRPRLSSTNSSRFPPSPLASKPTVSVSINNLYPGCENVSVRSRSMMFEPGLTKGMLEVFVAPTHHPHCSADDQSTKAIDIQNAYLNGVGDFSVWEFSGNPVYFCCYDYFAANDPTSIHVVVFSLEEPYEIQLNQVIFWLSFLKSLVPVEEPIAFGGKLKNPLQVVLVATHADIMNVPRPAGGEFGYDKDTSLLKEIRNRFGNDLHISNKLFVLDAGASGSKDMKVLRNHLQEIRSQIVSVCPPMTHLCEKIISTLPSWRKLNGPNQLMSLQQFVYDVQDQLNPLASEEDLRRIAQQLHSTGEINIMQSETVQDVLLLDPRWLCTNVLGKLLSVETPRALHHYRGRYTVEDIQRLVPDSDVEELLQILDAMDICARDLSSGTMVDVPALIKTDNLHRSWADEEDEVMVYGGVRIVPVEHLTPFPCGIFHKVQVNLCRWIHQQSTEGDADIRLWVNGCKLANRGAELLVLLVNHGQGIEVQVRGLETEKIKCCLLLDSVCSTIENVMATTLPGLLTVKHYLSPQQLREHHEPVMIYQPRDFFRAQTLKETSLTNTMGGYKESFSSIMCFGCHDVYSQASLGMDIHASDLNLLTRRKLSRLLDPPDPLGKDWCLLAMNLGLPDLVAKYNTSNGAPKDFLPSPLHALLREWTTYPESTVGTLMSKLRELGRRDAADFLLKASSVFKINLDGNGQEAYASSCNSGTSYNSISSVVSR
5'-AMP-activated protein kinase catalytic subunit alpha-2 (Homo sapiens), sequence (P54646 whole entry, looked up): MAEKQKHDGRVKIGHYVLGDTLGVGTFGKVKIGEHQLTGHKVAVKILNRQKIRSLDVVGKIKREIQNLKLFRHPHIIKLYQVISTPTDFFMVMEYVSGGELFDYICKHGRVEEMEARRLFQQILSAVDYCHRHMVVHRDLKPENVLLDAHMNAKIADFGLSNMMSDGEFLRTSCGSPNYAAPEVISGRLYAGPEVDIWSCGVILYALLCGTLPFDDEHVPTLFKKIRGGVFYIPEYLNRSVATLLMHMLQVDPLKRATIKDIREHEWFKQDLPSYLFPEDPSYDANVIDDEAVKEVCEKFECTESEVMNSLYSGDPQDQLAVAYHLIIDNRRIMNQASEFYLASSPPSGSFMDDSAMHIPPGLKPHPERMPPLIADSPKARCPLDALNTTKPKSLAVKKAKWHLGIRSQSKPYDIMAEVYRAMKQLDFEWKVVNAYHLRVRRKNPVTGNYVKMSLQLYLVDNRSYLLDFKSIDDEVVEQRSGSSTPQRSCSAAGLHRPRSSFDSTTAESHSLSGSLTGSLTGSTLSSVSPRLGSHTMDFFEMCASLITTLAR
Calcium/calmodulin-dependent protein kinase type 1D (Homo sapiens), sequence (Q8IU85 whole entry, looked up): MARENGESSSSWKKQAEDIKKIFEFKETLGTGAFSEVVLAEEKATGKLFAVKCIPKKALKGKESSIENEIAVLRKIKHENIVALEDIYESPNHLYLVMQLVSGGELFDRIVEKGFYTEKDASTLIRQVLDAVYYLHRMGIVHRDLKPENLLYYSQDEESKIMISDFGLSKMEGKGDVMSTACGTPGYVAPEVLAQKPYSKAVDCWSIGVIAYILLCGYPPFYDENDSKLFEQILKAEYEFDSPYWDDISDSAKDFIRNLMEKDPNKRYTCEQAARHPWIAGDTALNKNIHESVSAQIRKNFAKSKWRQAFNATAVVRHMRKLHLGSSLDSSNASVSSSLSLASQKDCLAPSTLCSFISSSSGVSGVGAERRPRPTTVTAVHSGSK
Serine/threonine-protein kinase Chk2 (Homo sapiens), sequence (O96017 whole entry): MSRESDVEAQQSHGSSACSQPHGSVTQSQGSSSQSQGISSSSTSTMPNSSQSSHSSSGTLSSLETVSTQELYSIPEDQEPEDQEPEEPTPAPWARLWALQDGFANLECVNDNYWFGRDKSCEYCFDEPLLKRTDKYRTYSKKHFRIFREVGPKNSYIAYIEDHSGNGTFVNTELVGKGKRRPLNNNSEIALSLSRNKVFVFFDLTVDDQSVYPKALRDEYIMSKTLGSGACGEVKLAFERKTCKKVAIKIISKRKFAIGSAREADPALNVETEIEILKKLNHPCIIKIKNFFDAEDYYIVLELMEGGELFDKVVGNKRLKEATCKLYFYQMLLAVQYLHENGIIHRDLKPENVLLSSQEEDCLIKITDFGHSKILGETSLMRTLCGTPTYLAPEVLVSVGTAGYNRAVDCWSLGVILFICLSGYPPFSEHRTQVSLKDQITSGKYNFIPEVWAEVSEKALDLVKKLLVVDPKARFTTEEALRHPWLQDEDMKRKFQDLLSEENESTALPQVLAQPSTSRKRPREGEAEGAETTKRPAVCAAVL
Calcium/calmodulin-dependent protein kinase type II subunit delta (Homo sapiens), sequence (Q13557 whole entry): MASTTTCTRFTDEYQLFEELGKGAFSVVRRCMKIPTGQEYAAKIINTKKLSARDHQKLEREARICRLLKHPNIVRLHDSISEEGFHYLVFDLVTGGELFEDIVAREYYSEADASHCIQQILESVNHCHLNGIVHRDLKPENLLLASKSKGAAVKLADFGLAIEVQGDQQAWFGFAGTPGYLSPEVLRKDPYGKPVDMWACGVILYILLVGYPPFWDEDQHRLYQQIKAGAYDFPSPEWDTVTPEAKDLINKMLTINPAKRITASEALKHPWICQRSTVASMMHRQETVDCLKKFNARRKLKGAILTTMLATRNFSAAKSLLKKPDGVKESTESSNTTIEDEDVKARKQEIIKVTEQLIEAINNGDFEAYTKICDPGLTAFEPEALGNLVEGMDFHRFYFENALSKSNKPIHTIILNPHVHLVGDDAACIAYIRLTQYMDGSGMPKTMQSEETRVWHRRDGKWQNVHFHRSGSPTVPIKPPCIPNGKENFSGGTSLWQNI

On to `CN(c1ccc(NC(=O)Nc2c(Cl)cccc2Cl)cc1)c1ccnc(Nc2cccc(CS(C)(=O)=O)c2)n1`, for which the inhibition (in general, the relative decrease from the control value, in per cent) in [1] is 3.21%; in test [2], 9.51%; in [3] it was 30.2%; in test [4] it was 0.84%; in test [5] it was 9.78%; in [6], 2.74%. Further, the inhibition in test [7] was 8.66%; in test [8], 1.34%; in test [9], -0.13%; in test [10] it was 2.56%; in test [11], 2.73%; in test [12], 1.22%. Moreover, the inhibition in [13] was -0.38%; in [14] it was -1.59%; in test [15] it was -4.21%; in test [16] it was 1.99%; in test [17] it was 4.63%; in [18], 10.1%. Moreover, the inhibition amounted to 16.8% in test [19] and 4.55% in test [20].
With `O=C1NC(=O)C(c2cccc(Cl)c2)=C1Nc1ccc(Cl)c(C(=O)O)c1`, the inhibition in test [1] is -4.09%; in test [2] it was -9.56%; in test [3], 3.08%; in test [4], -0.75%; in test [5] it was 0.27%; in test [6] it was 1.73%. Also, the inhibition in test [7] was 2.47%; in test [8] it was -1.22%; in test [9], -0.07%; in test [10], 3.4%; in test [11], 2.06%; in test [12], 1.45%. In addition, the inhibition was 4.49% in [13]; -0.36% in test [14]; -0.93% in test [15]; 0.81% in [16]; 2.22% in [17]; 2.39% in test [18]. For the same molecule, the inhibition in test [19] came out at 3.13%; in test [20], 3.48%.
`C[C@@H](Oc1cc(-n2cnc3ccc(OCC4CCN(C)CC4)cc32)sc1C(N)=O)c1ccccc1Cl`: the inhibition in [1] amounted to 13.7%; in test [2], 30.2%; in test [3], 71.9%; in test [4], 28.5%; in [5], 60%; in test [6], 38.5%. Also, the inhibition in test [7] was determined as 72.8%; in [8], 1.56%; in [9], 5.96%; in [10], 6.36%; in [11], 12.8%; in test [12], 9.02%. Moreover, the inhibition came out at 38.1% in test [13]; 0.69% in test [14]; 3.44% in [15]; 7.19% in test [16]; 10.4% in test [17]; 2.55% in test [18]. Moreover, the figures for the inhibition in test [19] and in test [20] were 6.43% and 7.7%, respectively.
Take `COc1ccc2cc(-c3c(-c4ccncc4)nc(-c4ccc([S+](C)[O-])cc4C)n3C)ccc2c1` (stereo not given): the inhibition in test [1] was 1.05%; in test [2], -1.98%; in test [3], 4.95%; in test [4], -0.02%; in [5], 3.28%; in test [6] it was 0.33%. Further, the inhibition in [7] was 3.47%; in test [8], 0%; in [9] it was 1.15%; in test [10], -2.89%; in test [11] it was -1.04%; in [12], -0.62%. Also, the inhibition in test [13] was 0.45%; in test [14] it was 0.58%; in test [15] it was 1.17%; in test [16], -4.29%; in test [17], -9.96%; in test [18], -6.42%. Besides, the results for the inhibition in test [19] and in test [20] were -5.67% and -9.46%, respectively.
